Where “and” joins values, the source holds several entries; their conditions need not be identical. Identical values can stand only once. Results filed as inconclusive are left out. Calls of active or inactive are those of the source. Rule for the calls: active = hit-call score of the fitted dose curve at least 0.9, where 1 is the maximum; inconclusive = response in the unintended direction; inactive = score below 0.9.

Estrogen receptor beta (Homo sapiens), sequence (Q92731 whole entry, looked up, the tested form may be a part): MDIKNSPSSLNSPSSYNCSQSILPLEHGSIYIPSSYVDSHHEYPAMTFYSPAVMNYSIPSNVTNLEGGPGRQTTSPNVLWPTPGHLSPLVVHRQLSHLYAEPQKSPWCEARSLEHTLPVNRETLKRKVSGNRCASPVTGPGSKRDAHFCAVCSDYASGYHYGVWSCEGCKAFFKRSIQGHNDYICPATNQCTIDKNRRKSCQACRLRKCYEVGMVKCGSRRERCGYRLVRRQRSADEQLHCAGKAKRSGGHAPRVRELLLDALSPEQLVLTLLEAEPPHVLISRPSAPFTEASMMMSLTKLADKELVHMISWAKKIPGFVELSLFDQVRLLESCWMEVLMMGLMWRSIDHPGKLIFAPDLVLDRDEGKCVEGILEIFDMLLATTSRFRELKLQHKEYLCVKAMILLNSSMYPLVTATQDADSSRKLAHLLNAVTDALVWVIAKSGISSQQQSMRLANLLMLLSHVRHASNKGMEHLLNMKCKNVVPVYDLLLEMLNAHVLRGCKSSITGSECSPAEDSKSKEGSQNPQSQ
GAL4 Transcription Factor (Internal Marker), GAL4 (gene 855828), sequence (P04386 whole entry, looked up, the tested form may be a part): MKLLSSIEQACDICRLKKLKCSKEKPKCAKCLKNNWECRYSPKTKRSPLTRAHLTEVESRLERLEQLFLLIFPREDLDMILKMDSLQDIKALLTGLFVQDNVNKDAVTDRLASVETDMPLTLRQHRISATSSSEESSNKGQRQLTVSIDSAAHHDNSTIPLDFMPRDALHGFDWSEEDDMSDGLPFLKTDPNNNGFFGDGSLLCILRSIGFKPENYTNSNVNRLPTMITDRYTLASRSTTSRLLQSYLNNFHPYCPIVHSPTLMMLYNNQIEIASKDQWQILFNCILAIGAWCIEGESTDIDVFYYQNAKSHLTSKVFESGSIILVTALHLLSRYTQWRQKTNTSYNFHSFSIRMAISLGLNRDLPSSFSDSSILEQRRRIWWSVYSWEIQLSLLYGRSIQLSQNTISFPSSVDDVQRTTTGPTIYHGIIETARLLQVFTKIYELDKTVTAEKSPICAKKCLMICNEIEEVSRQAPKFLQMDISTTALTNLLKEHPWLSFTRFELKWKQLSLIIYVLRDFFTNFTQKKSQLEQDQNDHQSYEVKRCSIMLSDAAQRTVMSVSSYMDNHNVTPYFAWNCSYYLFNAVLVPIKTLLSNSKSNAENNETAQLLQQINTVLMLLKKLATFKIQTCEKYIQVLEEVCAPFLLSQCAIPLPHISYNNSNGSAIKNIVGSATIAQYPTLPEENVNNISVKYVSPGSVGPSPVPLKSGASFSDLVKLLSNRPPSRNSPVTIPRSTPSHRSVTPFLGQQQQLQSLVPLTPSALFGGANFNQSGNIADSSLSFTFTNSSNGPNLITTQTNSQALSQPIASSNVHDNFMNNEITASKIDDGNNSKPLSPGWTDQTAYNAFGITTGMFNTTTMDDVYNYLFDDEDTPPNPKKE

The target in one test is zebrafish Thyroid Hormone Receptor alpha (TRa), thraa (gene 30670) (UniProt Q98867). Description: ATG_zfTRa_XSP1: Attagene TRANS-FACTORIAL Multi-Species (XSP1) HepG2 Assay for zebrafish Thyroid Hormone Receptor alpha (TRa) (AID 2283807). An outline of the steps: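 Reporter transcripts driven by a chimeric zebrafish TRa–Gal4 protein were measured by RT-PCR with fluorescent labelling and capillary electrophoresis. These came from transiently transfected HepG2 cells after 24 h chemical exposure, with 3 nM 6-alpha-fluorotestosterone added; baseline was DMSO.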
zebrafish Thyroid Hormone Receptor alpha (TRa), thraa (gene 30670), sequence (Q98867 whole entry, looked up, the tested form may be a part): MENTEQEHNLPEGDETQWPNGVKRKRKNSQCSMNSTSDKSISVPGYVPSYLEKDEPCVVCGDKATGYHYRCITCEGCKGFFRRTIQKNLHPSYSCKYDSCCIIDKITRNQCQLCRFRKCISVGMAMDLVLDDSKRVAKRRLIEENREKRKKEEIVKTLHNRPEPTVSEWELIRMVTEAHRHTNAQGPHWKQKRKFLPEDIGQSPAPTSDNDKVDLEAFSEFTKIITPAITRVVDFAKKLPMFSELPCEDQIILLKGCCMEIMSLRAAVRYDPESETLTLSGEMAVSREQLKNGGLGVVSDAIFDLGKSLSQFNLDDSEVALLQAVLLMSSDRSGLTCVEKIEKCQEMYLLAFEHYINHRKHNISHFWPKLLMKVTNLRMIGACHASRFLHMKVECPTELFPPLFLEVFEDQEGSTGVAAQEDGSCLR
As for `CCC(C)(C)C1CCC(O)CC1` (stereo unspecified), the outcome was inactive.
Same read-out and setting: the value for `Cc1oc(-c2ccccc2)nc1CCOc1ccc(C[C@H](Nc2ccccc2C(=O)c2ccccc2)C(=O)O)cc1` was “inactive”; that for `CC[C@H](c1ccc(O)cc1)[C@@H](CC)c1ccc(O)cc1` was “inactive”.

The target of a further test is zebrafish Thyroid Hormone Receptor beta (TRb), thrb (gene 30607) (UniProt Q9PVE4). Description: ATG_zfTRb_XSP1: Attagene TRANS-FACTORIAL Multi-Species (XSP1) HepG2 Assay for zebrafish Thyroid Hormone Receptor beta (TRb) (AID 2283809). An outline of the steps: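 HepG2 cells transiently transfected with multiplexed GAL4-UAS reporter units expressing chimeric zebrafish TRb–Gal4. Dosed 24 h with 3 nM 6-alpha-fluorotestosterone present; reporter mRNA measured by RT-PCR, HpaI digestion and capillary electrophoresis; gain of signal versus DMSO.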
zebrafish Thyroid Hormone Receptor beta (TRb), thrb (gene 30607), sequence (Q9PVE4 whole entry, looked up, the tested form may be a part): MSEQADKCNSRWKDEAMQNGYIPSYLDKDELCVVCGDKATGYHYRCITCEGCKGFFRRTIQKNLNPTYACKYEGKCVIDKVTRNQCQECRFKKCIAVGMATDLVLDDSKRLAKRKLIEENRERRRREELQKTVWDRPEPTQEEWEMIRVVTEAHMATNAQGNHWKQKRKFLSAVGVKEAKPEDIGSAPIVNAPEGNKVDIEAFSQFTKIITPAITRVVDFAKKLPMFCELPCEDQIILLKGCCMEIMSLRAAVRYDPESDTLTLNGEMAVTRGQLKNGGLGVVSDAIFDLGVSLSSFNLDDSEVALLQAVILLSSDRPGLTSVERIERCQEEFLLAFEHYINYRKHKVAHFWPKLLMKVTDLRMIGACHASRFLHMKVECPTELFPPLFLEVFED
As to `CCC(C)(C)C1CCC(O)CC1` (stereo unspecified), the compound was classed as inactive.
For `Cc1oc(-c2ccccc2)nc1CCOc1ccc(C[C@H](Nc2ccccc2C(=O)c2ccccc2)C(=O)O)cc1`, the outcome was inactive.
Regarding `CC[C@H](c1ccc(O)cc1)[C@@H](CC)c1ccc(O)cc1`, the compound was called inactive.

System in another test: not listed separately
The test can be described thus: ATG_M_06_XSP2: Attagene TRANS-FACTORIAL Multi-Species (XSP2) HepG2 Assay for M06 Transcription Factor (Internal Marker) (AID 2283811).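 Note: internal background marker reporter mRNA measured by RT-PCR and capillary electrophoresis; hits are increases in signal above the DMSO baseline.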 A digest of the protocol: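 Cells of the human liver line HepG2 carried transfected reporter transcription units and were treated for 24 h. Induced reporter transcripts were detected by fluorescence after RT-PCR and capillary electrophoresis, with activity fitted in the gain direction against DMSO.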
Consider `CCC(C)(C)C1CCC(O)CC1` (stereo unspecified), for which the compound was called inactive.
Consider `O=C(O)Cc1cc(I)c(Oc2cc(I)c(O)c(I)c2)c(I)c1`, for which the call was inactive.
In the case of `CCC(=C(c1ccc(O)cc1)c1ccc(OCCN(C)C)cc1)c1ccccc1`, the compound was called inactive.
With `Cc1oc(-c2ccccc2)nc1CCOc1ccc(C[C@H](Nc2ccccc2C(=O)c2ccccc2)C(=O)O)cc1`, the compound was called inactive.
In the case of `CCCOC(=O)c1ccc(O)cc1`, the call was inactive.
For `CC[C@H](c1ccc(O)cc1)[C@@H](CC)c1ccc(O)cc1`, the outcome was inactive.
For `c1ccc2c(c1)ccc1ccccc12`, the compound was classed as inactive.
`O=c1c(-c2ccc(O)cc2)coc2cc(O)ccc12`: the result was inactive.

The test system of the next test is turtle Estrogen Receptor (ERa), gene 101933533. Description: ATG_trERa_XSP2: Attagene TRANS-FACTORIAL Multi-Species (XSP2) HepG2 Assay for turtle Estrogen Receptor (ERa) (AID 2283812).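 Note: actives raise reporter signal above DMSO so AC50 reflects agonist activity.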 An outline of the steps:
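Readout is reporter mRNA quantified by RT-PCR with capillary electrophoresis after 24 h compound exposure, increase relative to DMSO. Uses transiently transfected human HepG2 liver cells carrying a chimeric turtle ERa-Gal4 receptor driving GAL4-UAS reporters.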
As for `CCC(C)(C)C1CCC(O)CC1` (stereo unspecified), the compound was called inactive.
Consider `O=C(O)Cc1cc(I)c(Oc2cc(I)c(O)c(I)c2)c(I)c1`, for which the outcome was inactive.
For `Cc1oc(-c2ccccc2)nc1CCOc1ccc(C[C@H](Nc2ccccc2C(=O)c2ccccc2)C(=O)O)cc1`, the compound was classed as inactive.
As usually defined, the AC50 is the concentration giving half of the maximal activity seen. Turning to `C#C[C@]1(O)CC[C@H]2[C@@H]3CCC4=CC(=O)CC[C@@H]4[C@H]3CC[C@@]21C`, the AC50 is 122 nM (active).
Take `CCCOC(=O)c1ccc(O)cc1`: the AC50 is 72.9 µM (active) and 726 nM (active).
For `CC[C@H](c1ccc(O)cc1)[C@@H](CC)c1ccc(O)cc1`, the AC50 is 0.0546 nM (active).
With `c1ccc2c(c1)ccc1ccccc12`, the compound was called inactive.
Take `Oc1cc2ccccc2c2ccccc12`: the compound was called inactive.
Regarding `O=c1c(-c2ccc(O)cc2)coc2cc(O)ccc12`, the AC50 was 994 nM (active) and 448 nM (active).

A further test has as its target Estrogen receptor beta (Homo sapiens) (UniProt Q92731). The test can be described thus: ATG_hERb_XSP2: Attagene TRANS-FACTORIAL Multi-Species (XSP2) HepG2 Assay for human Estrogen Receptor (ERb) (AID 2283813).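 Note: actives raise reporter mRNA above DMSO so AC50 reflects agonist induction.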 An outline of the steps:
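Transient TRANS reporter system in HepG2: after 24 h of chemical, RNA is reverse-transcribed, reporter cDNA amplified, FAM-labelled and sized by capillary electrophoresis. Induction of the human ERb-Gal4 reporter is measured relative to DMSO.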
On to `CCC(=C(c1ccc(O)cc1)c1ccc(OCCN(C)C)cc1)c1ccccc1`, for which the outcome was inactive.
Turning to `Cc1oc(-c2ccccc2)nc1CCOc1ccc(C[C@H](Nc2ccccc2C(=O)c2ccccc2)C(=O)O)cc1`, the compound was classed as inactive.
For `C#C[C@]1(O)CC[C@H]2[C@@H]3CCC4=CC(=O)CC[C@@H]4[C@H]3CC[C@@]21C`, the AC50 is 2.43 µM (active).
Take `CCCOC(=O)c1ccc(O)cc1`: the AC50 is 31.9 µM (active) and 2.52 µM (active).
On to `CC[C@H](c1ccc(O)cc1)[C@@H](CC)c1ccc(O)cc1`, for which the AC50 was 0.000147 µM (active).
As to `Oc1cc2ccccc2c2ccccc12`, the call was inactive.

In another test the target is GAL4 Transcription Factor (Internal Marker), GAL4 (gene 855828) (UniProt P04386). Description: ATG_GAL4_XSP2: Attagene TRANS-FACTORIAL Multi-Species (XSP2) HepG2 Assay for GAL4 Transcription Factor (Internal Marker) (AID 2283814).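 Note: GAL4 reporter mRNA background control in MRTU transfected cells not a receptor target.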 A digest of the protocol:
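Background-control readout: gain-of-signal fitted against DMSO. After 24 h exposure of transfected HepG2 (MRTU, GAL4-UAS reporters; 3 nM 6-alpha-fluorotestosterone, 1.5 nM norgestrel present), transcripts quantified by RT-PCR and capillary electrophoresis fluorescence.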
As to `CCC(C)(C)C1CCC(O)CC1` (stereo unspecified), the call was inactive.
`O=C(O)Cc1cc(I)c(Oc2cc(I)c(O)c(I)c2)c(I)c1`: the result was inactive.

These data come from PubChem BioAssay (EPA / NIEHS).
